Shown is part of a subset that was picked to be rich in the strongest signals.
How the values were obtained:
Assay in all cases: glycan array binding signal (z-score within array); higher = stronger binding
Settings in all cases: glycan notation: IUPAC condensed, linker removed
[1] = target: Fuc(a1-2)Gal(b1-3)GalNAc(a1-3)[Fuc(a1-2)]Gal(b1-4)GlcNAc
Method in brief: (§1)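 The Consortium for Functional Glycomics database supplied 3228 glycan arrays, of which those lacking an available protein sequence were dropped. The binding signal, a within-array Z-score, was averaged across arrays of the same protein sequence and across linkers. Negative scores can be read as non-binding.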

Fuc(a1-2)Gal(b1-4)GlcNAc = target: Fuc(a1-2)Gal(b1-4)GlcNAc
Method in brief: as §1

[2] = target: Fuc(a1-2)Gal(b1-4)GlcNAc(b1-3)Gal(b1-4)GlcNAc(b1-2)Man(a1-3)[Fuc(a1-2)Gal(b1-4)GlcNAc(b1-3)Gal(b1-4)GlcNAc(b1-2)Man(a1-6)]Man(b1-4)GlcNAc(b1-4)GlcNAc
Method in brief: as §1

[3] = target: Fuc(a1-2)Gal(b1-4)GlcNAc(b1-6)GalNAc
Method in brief: as §1

[4] = target: Fuc(a1-2)Gal(b1-4)[Fuc(a1-3)]GlcNAc(b1-3)[Neu5Ac(a2-6)Gal(b1-4)GlcNAc(b1-6)]Gal(b1-4)Glc
Method in brief: as §1

[5] = target: Fuc(a1-2)[Gal(a1-3)]Gal(b1-4)GlcNAc(b1-3)[Fuc(a1-2)[Gal(a1-3)]Gal(b1-4)GlcNAc(b1-6)]GalNAc
Method in brief: as §1

[6] = target: Fuc(a1-2)[GalNAc(a1-3)]Gal(b1-3)GlcNAc(b1-2)Man(a1-3)[Fuc(a1-2)[GalNAc(a1-3)]Gal(b1-3)GlcNAc(b1-2)Man(a1-6)]Man(b1-4)GlcNAc(b1-4)[Fuc(a1-6)]GlcNAc
Method in brief: as §1

[7] = target: Fuc(a1-2)[GalNAc(a1-3)]Gal(b1-4)[Fuc(a1-3)]GlcNAc(b1-3)GalNAc
Method in brief: as §1

[8] = target: Fuc(a1-3)[Gal(b1-4)]GlcNAc(b1-6)GalNAc
Method in brief: as §1

Gal(a1-3)Gal = target: Gal(a1-3)Gal
Method in brief: as §1

[9] = target: Gal(a1-3)Gal(b1-3)GlcNAc(b1-6)GalNAc
Method in brief: as §1

Gal(a1-3)Gal(b1-4)Glc = target: Gal(a1-3)Gal(b1-4)Glc
Method in brief: as §1

Gal(b1-3)Gal(b1-4)GlcNAc = target: Gal(b1-3)Gal(b1-4)GlcNAc
Method in brief: as §1

Gal(b1-3)GalNAc = target: Gal(b1-3)GalNAc
Method in brief: as §1

[10] = target: Gal(b1-3)GlcNAc(b1-3)Gal(b1-4)GlcNAc(b1-6)[Gal(b1-3)GlcNAc(b1-3)]Gal(b1-4)Glc
Method in brief: as §1

[11] = target: Gal(b1-3)GlcNAc(b1-3)Gal(b1-4)[Fuc(a1-3)]GlcNAc
Method in brief: as §1

[12] = target: Gal(b1-3)[Fuc(a1-4)]GlcNAc(b1-2)Man
Method in brief: as §1

[13] = target: Gal(b1-3)[Fuc(a1-4)]GlcNAc(b1-3)Gal(b1-4)[Fuc(a1-3)]GlcNAc
Method in brief: as §1

[14] = target: Gal(b1-4)GlcNAc(b1-3)Gal(b1-4)GlcNAc(b1-2)[Gal(b1-4)GlcNAc(b1-3)Gal(b1-4)GlcNAc(b1-6)]Man(a1-6)[Gal(b1-4)GlcNAc(b1-3)Gal(b1-4)GlcNAc(b1-2)Man(a1-3)]Man(b1-4)GlcNAc(b1-4)GlcNAc
Method in brief: as §1

[15] = target: Gal(b1-4)GlcNAc(b1-3)Gal(b1-4)GlcNAc(b1-3)Gal(b1-4)GlcNAc
Method in brief: as §1

[16] = target: Gal(b1-4)GlcNAc(b1-3)GalNAc
Method in brief: as §1

Gal3S(b1-4)Glc = target: Gal3S(b1-4)Glc
Method in brief: as §1

[17] = target: Gal3S(b1-4)[Fuc(a1-3)]Glc6S
Method in brief: as §1

GalNAc3S(b1-4)GlcNAc = target: GalNAc3S(b1-4)GlcNAc
Method in brief: as §1

[18] = target: GlcNAc(b1-2)[GlcNAc(b1-6)]Man(a1-6)[GlcNAc(b1-2)Man(a1-3)]Man(b1-4)GlcNAc(b1-4)[Fuc(a1-6)]GlcNAc
Method in brief: as §1

[19] = target: GlcNAc(b1-3)Gal(b1-4)GlcNAc
Method in brief: as §1

[20] = target: GlcNAc(b1-3)Gal(b1-4)GlcNAc(b1-2)Man(a1-3)[GlcNAc(b1-3)Gal(b1-4)GlcNAc(b1-2)Man(a1-6)]Man(b1-4)GlcNAc(b1-4)GlcNAc
Method in brief: as §1

[21] = target: GlcNAc(b1-3)Gal(b1-4)GlcNAc(b1-3)Gal(b1-4)GlcNAc
Method in brief: as §1

[22] = target: GlcNAc(b1-3)Gal(b1-4)GlcNAc(b1-6)[Gal(b1-3)]GalNAc
Method in brief: as §1

[23] = target: GlcNAc(b1-3)[GlcNAc(b1-6)]GalNAc
Method in brief: as §1

[24] = target: GlcNAc(b1-4)GlcNAc(b1-4)GlcNAc(b1-4)GlcNAc(b1-4)GlcNAc(b1-4)GlcNAc
Method in brief: as §1

[25] = target: GlcNAc6S(b1-3)Gal(b1-4)GlcNAc
Method in brief: as §1

[26] = target: Man(a1-2)Man(a1-3)[Man(a1-2)Man(a1-6)]Man(a1-6)[Man(a1-2)Man(a1-2)Man(a1-3)]Man
Method in brief: as §1

[27] = target: Man(a1-3)[Man(a1-6)]Man(b1-4)GlcNAc(b1-4)[Fuc(a1-6)]GlcNAc
Method in brief: as §1

Neu5Ac(a2-3)Gal = target: Neu5Ac(a2-3)Gal
Method in brief: as §1

[28] = target: Neu5Ac(a2-3)Gal(b1-3)GalNAc
Method in brief: as §1

[29] = target: Neu5Ac(a2-3)Gal(b1-4)GlcNAc(b1-2)Man(a1-3)[Neu5Ac(a2-3)Gal(b1-4)GlcNAc(b1-2)Man(a1-6)]Man(b1-4)GlcNAc(b1-4)[Fuc(a1-6)]GlcNAc
Method in brief: as §1

[30] = target: Neu5Ac(a2-3)Gal(b1-4)GlcNAc(b1-3)Gal(b1-4)GlcNAc(b1-3)[Neu5Ac(a2-3)Gal(b1-4)GlcNAc(b1-3)Gal(b1-4)GlcNAc(b1-6)]GalNAc
Method in brief: as §1

[31] = target: Neu5Ac(a2-3)Gal6S(b1-4)[Fuc(a1-3)]GlcNAc
Method in brief: as §1

[32] = target: Neu5Ac(a2-3)[GalNAc(b1-4)]Gal(b1-4)GlcNAc
Method in brief: as §1

[33] = target: Neu5Ac(a2-6)Gal(b1-4)GlcNAc
Method in brief: as §1

[34] = target: Neu5Ac(a2-6)Gal(b1-4)GlcNAc(b1-6)[Gal(b1-3)GlcNAc(b1-3)]Gal(b1-4)Glc
Method in brief: as §1

[35] = target: Neu5Ac(a2-8)Neu5Ac(a2-8)Neu5Ac(a2-8)Neu5Ac(a2-3)[GalNAc(b1-4)]Gal(b1-4)Glc
Method in brief: as §1

[36] = target: Neu5Ac9Ac(a2-3)Gal(b1-4)GlcNAc
Method in brief: as §1

[37] = target: Neu5Gc(a2-3)Gal(b1-3)GlcNAc
Method in brief: as §1

B1: R2-fiber (Pseudomonas aeruginosa), Q9S576 (protein)
chain: HHHHHHKVAKDLVVSLAYQVRTEDGVLVDESPVSAPLDYLHGHGSLISGLETALEGHEVGDKFDVAVGANDAYGQYDENLVQRVPKDVFMGVDELQVGMRFLAETDQGPVPVEITAVEDDHVVVDGNHMLAGQNLKFNVEVVAIREATEEELAHGHVHGAHDHHHDHDHDGCCGGHGHDHGHEHGGEGCCGGKGNGGCGCHENLYFQGVTAGMALAATDIPGLDASKLVSGVLAEQRLPVFARGLATAVSNSSDPNTATVPLMLTNHANGPVAGRYFYIQSMFYPDQNGNASQIATSYNATSEMYVRVSYAANPSIREWLPWQRCDIGGSFTKEADGELPGGVNLDSMVTSGWWSQSFTAQAASGANYPIVRAGLLHVYAASSNFIYQTYQAYDGESFYFRCRHSNTWFPWRRMWHGGDFNPSDYLLKSGFYWNALPGKPATFPPSAHNHDVGQLTSGILPLARGGVGSNTAAGARSTIGAGVPATASLGASGWWRDNDTGLIRQWGQVTCPADADASITFPIPFPTLCLGGYANQTSAFHPGTDASTGFRGATTTTAVIRNGYFAQAVLSWEAFGR
- glycan array binding signal (z-score) [1]: 2.11
- glycan array binding signal (z-score) (Fuc(a1-2)Gal(b1-4)GlcNAc): 0.297
- glycan array binding signal (z-score) [2]: -1.36
- glycan array binding signal (z-score) [3]: -0.579
- glycan array binding signal (z-score) [4]: -0.021
- glycan array binding signal (z-score) [5]: 2.68
- glycan array binding signal (z-score) [6]: -0.288
- glycan array binding signal (z-score) [7]: 3.46
- glycan array binding signal (z-score) [8]: 2.09
- glycan array binding signal (z-score) (Gal(a1-3)Gal): 0.366
- glycan array binding signal (z-score) [9]: 0.045
- glycan array binding signal (z-score) (Gal(a1-3)Gal(b1-4)Glc): -0.505
- glycan array binding signal (z-score) (Gal(b1-3)Gal(b1-4)GlcNAc): -0.114
- glycan array binding signal (z-score) (Gal(b1-3)GalNAc): -0.235
- glycan array binding signal (z-score) [10]: 0.141
- glycan array binding signal (z-score) [11]: 0.162
- glycan array binding signal (z-score) [12]: -0.063
- glycan array binding signal (z-score) [13]: 2.1
- glycan array binding signal (z-score) [14]: 2.06
- glycan array binding signal (z-score) [15]: 0.018
- glycan array binding signal (z-score) [16]: -1.43
- glycan array binding signal (z-score) (Gal3S(b1-4)Glc): -0.16
- glycan array binding signal (z-score) [17]: 0.853
- glycan array binding signal (z-score) (GalNAc3S(b1-4)GlcNAc): -0.587
- glycan array binding signal (z-score) [18]: 14.6
- glycan array binding signal (z-score) [19]: -0.499
- glycan array binding signal (z-score) [20]: 0.012
- glycan array binding signal (z-score) [21]: 0.586
- glycan array binding signal (z-score) [22]: 0.122
- glycan array binding signal (z-score) [23]: 0.283
- glycan array binding signal (z-score) [24]: -0.525
- glycan array binding signal (z-score) [25]: -0.144
- glycan array binding signal (z-score) [26]: -0.717
- glycan array binding signal (z-score) [27]: -0.775
- glycan array binding signal (z-score) (Neu5Ac(a2-3)Gal): 2.35
- glycan array binding signal (z-score) [28]: -0.092
- glycan array binding signal (z-score) [29]: 5.23
- glycan array binding signal (z-score) [30]: -0.406
- glycan array binding signal (z-score) [31]: 5.49
- glycan array binding signal (z-score) [32]: -0.151
- glycan array binding signal (z-score) [33]: 3
- glycan array binding signal (z-score) [34]: 0.031
- glycan array binding signal (z-score) [35]: 0.115
- glycan array binding signal (z-score) [36]: -1.16
- glycan array binding signal (z-score) [37]: -0.167

— the supplement of paper PMC8728848
